Hits are enriched below; roughly 11% of the tested compounds scored in any of these assays.
Autophagy mod – autophagy modulators in MEF cells, primary screen, imaging, high-content, MEF GFP-LC3; calls only at 10 µM (by protocol); MEF GFP-LC3 puncta imaging; test concentration mostly 10 µM; hit rate 0.98% among 190,000;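 active = percentage of spot-positive cells more than 3 SD above its plate mean, without a fluorescence outlier flag or 80% toxicity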;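 note: spot-positive cell cutoff set from DMSO-treated cells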
WT yeast gro inh – growth inhibition of WT strain, primary screen, mitochondrial fusion inhibitor project, WT and mutant strains, chemical genetic; mitochondrial fusion phenotypic screen; inhibition, % at 10 µM; hit rate 2.1% among 190,000; AID 1362, 2008; in the data active = inhibition above about 58%; tested in S. cerevisiae
L major viab – Leishmania major promastigote growth inhibition, primary screen; Leishmania major promastigotes, resazurin fluorescence viability; inhibition, % at 10 µM; hit rate 9% among 200,000; AID 1063, 2008; in the data active = inhibition above about 50%;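 note: promastigotes grown with compound for 44 hours at 28 °C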
INS promoter inh – inhibitors of insulin promoter-driven GFP, primary screen, imaging, TRM-6 cells (human fetal islet line), eGFP reporter, cell count; hit rate 0.9% among 130,000; inhibition, % at 2 µM; reporter expression induced with tamoxifen; AID 1273, 2008;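 active = inhibition above the mean plus 3 SD, with well images judged a real hit on visual review, cut at about 60% in these data, passing the limit was not always enough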
Insulin prom up – insulin promoter activators in MIN6 cells, imaging, high-content screening, mouse beta cells; hit rate 0.3% among 190,000; MIN6 insulin promoter-GFP reporter; active compounds read high; z-score at 5 µM;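 active = z-score above 3 at 5 µM with at least 500 cells counted in the well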
Active calls of the source: *; i = inactive; ? = inconclusive; nt = no result given; + = active, no number.

SMILES	Autophagy mod	WT yeast gro inh	L major viab	INS promoter inh	Insulin prom up
CCN(CC)c1nc2cc(C)ccc2cc1/C=C(\C#N)C(N)=O	i	5	17	nt	-0.24
COc1ccc(C(c2nnnn2Cc2ccccc2)N2CCN(c3ccccc3)CC2)cc1 (stereo not given)	i	12	2	nt	-0.7
C(=N\N1CCN(C2c3ccccc3-c3ccccc32)CC1)/c1cccnc1	i	40	19	26	0.06
O=C(NCCSc1ccc(Cl)cc1)c1ccco1	i	11	5	nt	0.4
Cn1c(=O)c2c(nc(CN3CCc4ccccc4C3)n2CCc2ccccc2)n(C)c1=O	i	nt	30	-46	nt
CCc1ccc(NC(=O)C(=O)NNC(=O)COc2cccc(OC)c2)cc1	i	-18	-3	15	0.33
O=[N+]([O-])c1cccc(/C=N\N=C2c3ccccc3-c3ccccc32)c1O	i	11	74*	11	0.57
CC(C)c1ccc(/C=N/NC(=O)c2c(Cl)cnn2C)cc1	i	-5	0	-30	-0.17
CCSc1nc(N2CCOCC2)c2c(c1C#N)CCCC2	i	-15	-5	-3	0.58
Cn1c(SCC(=O)NNC(=O)Cc2ccccc2)nc2ccccc2c1=O	i	6	-2	25	nt
Cc1ccc(Nc2nnc(C3C(=O)N(C)C4(C)CC3c3cc(Br)ccc3O4)s2)cc1 (stereo not given)	i	55	69*	-21	-0.84
O=C(CSc1nc2ccccc2n1Cc1ccccc1)N/N=C/c1ccco1	i	-9	50*	0	0.61
COc1ccc(CNc2nc3ccccc3n2CCN2CCCCC2)c(OC)c1	i	-24	92*	nt	-2.2
O=C(N/N=C/c1ccc(O)c2ncccc12)c1cccc(Br)c1	i	-10	100*	nt	-5.1
CCN(CC)S(=O)(=O)c1ccc(NCc2ccccc2)nc1	i	5	3	nt	nt
CCCc1c(C)[nH]c2ccc(NC(C)=O)cc2c1=O	i	69*	-1	20	nt
Cc1cc(/C=C2\SC(=S)NC2=O)cc(C)c1O	nt	nt	nt	nt	-0.48
Cc1cccc(S(=O)(=O)NC(Cc2c[nH]c3ccccc23)C(=O)O)c1 (stereo not given)	i	-3	-5	-33	1.3
COc1cc(C(=O)OCC(=O)N2CCCC2)cc(OC)c1OC	i	10	-4	-57	nt
Cc1nn(-c2nnc(NCc3ccccc3)nn2)c(C)c1Br	i	20	84*	-44	-0.09
COc1cc(NC(=O)COc2ccc(Cl)cc2)ccc1-c1cc2ccccc2oc1=O	i	0	63*	30	0.06
CCCCCCC(C)OC(=O)Nc1cccc2ccccc12 (stereo not given)	nt	nt	nt	nt	0.71
CSc1ccc(-c2nc(CN3CCCCC3c3cccnc3)c(C)o2)cc1 (stereo not given)	i	17	51*	nt	0.05
COc1cccc(/C=N/n2c(SC)nnc2-c2ccccc2)c1O	i	-4	-9	29	-0.02
C=CCNCCOCCOc1ccccc1-c1ccccc1	i	-11	95*	nt	0.54
SMILES	Autophagy mod	WT yeast gro inh	L major viab	INS promoter inh	Insulin prom up
COc1ccc(OC)c(C(=O)C2COC(=O)C2)c1 (stereo not given)	i	21	56*	-20	0.36
Clc1ccc(-c2c[n+](Cc3ccc(Cl)cc3Cl)c3n2CCCCC3)cc1	nt	nt	nt	nt	-2.1
S=C(NC1CCCCC1)N1CCN(C2CCCCC2)CC1	i	11	91*	nt	1.3
COc1ccc(NC(=O)C2CC(=O)n3cnnc3S2)cc1 (stereo not given)	i	5	98*	-17	-0.35
CCc1ccc(-c2cc(C(F)(F)F)n3nc(C(=O)Nc4cnn(Cc5ccccc5C)c4)cc3n2)s1	?	-10	-4	-43	nt
O=S(=O)(Nc1cc(C(F)(F)F)ccc1N1CCOCC1)c1ccc2ccccc2c1	i	55	45	-386	-0.07

Assay outcomes (PubChem BioAssay)
